Source: PubChem BioAssay AID602329 (Broad Institute, 2012)
About 510 (0.14%) of roughly 360,000 compounds were called active. The entries come from a sample that favours actives as a whole. A number with no mark means an inactive call.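 How the source made its calls: active means mean normalized replicate activity at least 40 and at least half of replicates scoring 40 or more; inconclusive means only one of the two criteria met; inactive means mean below 40 and under half of replicates reaching 40.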

What follows are compounds tested against DNA repair and recombination protein RAD54-like (Homo sapiens) (UniProt Q92698) (assay: inhibitors of human RAD54 branch migration, primary screen, biochemical, fluorescence, single point (AID 602329;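 further: 0% = median of neutral control wells and 100% = median of positive control wells; inhibitors cause a drop in the FAM fluorescence signal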)). Details: RAD54 Holliday junction branch migration, FAM/BHQ fluorescence; at 10.4 µM; stronger effect = higher value.
Sequence of DNA repair and recombination protein RAD54-like (Homo sapiens) (Q92698 whole entry, looked up): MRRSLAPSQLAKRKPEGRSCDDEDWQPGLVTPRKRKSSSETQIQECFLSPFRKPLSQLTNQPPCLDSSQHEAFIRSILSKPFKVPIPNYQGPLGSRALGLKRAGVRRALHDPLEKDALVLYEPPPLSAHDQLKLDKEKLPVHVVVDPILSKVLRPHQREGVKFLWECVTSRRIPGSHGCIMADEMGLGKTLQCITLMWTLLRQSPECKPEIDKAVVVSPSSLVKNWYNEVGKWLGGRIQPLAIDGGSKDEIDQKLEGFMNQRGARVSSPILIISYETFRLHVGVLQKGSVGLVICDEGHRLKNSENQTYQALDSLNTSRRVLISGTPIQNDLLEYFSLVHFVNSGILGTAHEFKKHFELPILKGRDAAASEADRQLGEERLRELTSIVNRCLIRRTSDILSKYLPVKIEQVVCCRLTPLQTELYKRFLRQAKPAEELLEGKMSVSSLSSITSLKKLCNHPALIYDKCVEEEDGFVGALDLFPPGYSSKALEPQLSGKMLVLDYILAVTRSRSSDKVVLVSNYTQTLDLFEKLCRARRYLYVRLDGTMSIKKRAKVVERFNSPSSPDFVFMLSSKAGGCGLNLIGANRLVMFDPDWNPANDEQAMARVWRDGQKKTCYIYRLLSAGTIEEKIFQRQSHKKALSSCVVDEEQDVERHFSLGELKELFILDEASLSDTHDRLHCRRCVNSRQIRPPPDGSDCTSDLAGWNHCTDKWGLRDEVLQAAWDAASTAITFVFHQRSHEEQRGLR

| SMILES | inhibition |
| --- | --- |
| C[C@H](CO)N1C[C@H](C)[C@H](CN(C)C(=O)Oc2ccc3ccccc3c2)OCc2cnnn2CCCC1=O | -17.1% |
| CN1CCN(c2cc(N3CCNCC3)ccc2[N+](=O)[O-])CC1 | 68% (active) |
| CCOc1cccc(=NC2CCCCC2)c2c(C)[nH]c(C)c12 | 76.8% (active) |
| O=C(O)[C@H]1[C@H](CO)[C@H]2Cn3c(ccc(-c4ccccc4)c3=O)[C@@H]1N2S(=O)(=O)c1ccccc1F | 6.58% |
| O=C(O)[C@@H]1[C@@H](CO)[C@@H]2Cn3c(ccc(-c4ccccc4F)c3=O)[C@H]1N2C(=O)c1cccnc1 | -3.76% |
| COC(=O)[C@@H]1[C@@H](CO)[C@@H]2Cn3c(ccc(C4=CCCCC4)c3=O)[C@H]1N2CC1CC1 | -6.66% |
| COC(=O)[C@H]1[C@H](CO)[C@H]2Cn3c(ccc(-c4cccc(F)c4)c3=O)[C@@H]1N2Cc1ccccc1 | 9.7% |
| COc1cccc(-c2nc3ccc(N4CCN(C)CC4)cc3[nH]2)c1 | 19.3% |
| COc1cccc(-c2ccc3n(c2=O)C[C@@H]2[C@@H](CO)[C@H](C(=O)O)[C@H]3N2C(=O)c2cnccn2)c1 | -0.151% |
| COC(=O)[C@H]1[C@H](CO)[C@H]2Cn3c(ccc(C4=CCCC4)c3=O)[C@@H]1N2C(=O)CC1CC1 | 1.44% |
